Active and inactive are the calls of the source. Rule for the calls: active = hit-call score of the fitted dose curve at least 0.9, where 1 is the maximum; inactive = score below 0.9.

Common to all, as to details: mRNA level, 48 h; actives raise or lower the signal
Read-out in test [1]: Cyclin D1 (CCND1), CCND1 (gene 595)
As to the kind of experiment: LTEA_HepaRG_CCND1: Life Technologies and Expression Analysis (LTEA) Assay for Cyclin D1 (CCND1) using HepaRG (AID 2283451).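 For AC50: differentiated human HepaRG liver cells in serum-free induction medium; TaqMan qRT-PCR transcript level normalised to ACTB GAPDH and POLR2A housekeeping genes.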 The method, boiled down: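 qRT-PCR (Fluidigm 96.96 array) read-out of transcript level, housekeeping-normalized (ACTB/GAPDH/POLR2A). HepaRG cells, 48 h chemical exposure, 8-point half-log series from 100 uM, 0.5% DMSO vehicle; gain or loss relative to DMSO baseline.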

Read-out in test [2]: catalase (CAT), CAT (gene 847)
As to the kind of experiment: LTEA_HepaRG_CAT: Life Technologies and Expression Analysis (LTEA) Assay for catalase (CAT) using HepaRG (AID 2283452). An outline of the steps:
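Differentiated HepaRG cells in serum-free induction medium were dosed 48 h in duplicate, eight half-log concentrations from 100 uM in 0.5% DMSO. Transcript measured by TaqMan qRT-PCR, normalised to ACTB/GAPDH/POLR2A, fitted bidirectionally against DMSO.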

Read-out in test [3]: flavin-containing dimethylaniline monooxygenases 3 (FMO3), FMO3 (gene 2328)
As to the kind of experiment: LTEA_HepaRG_FMO3: Life Technologies and Expression Analysis (LTEA) Assay for flavin-containing dimethylaniline monooxygenases 3 (FMO3) using HepaRG (AID 2283453).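 For AC50: differentiated human HepaRG liver cells in serum-free induction medium.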 The method, boiled down:
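FMO3 transcript quantified by TaqMan qRT-PCR against three housekeeping genes after 48 h chemical exposure of HepaRG cells. Eight-point half-log series, top 100 uM, 0.5% DMSO vehicle; phenobarbital 1mM induction control; up- or down-regulation fitted.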

Read-out in test [4]: Cytochrome P450 (CYP1A1), CYP1A1 (gene 1543)
As to the kind of experiment: LTEA_HepaRG_CYP1A1: Life Technologies and Expression Analysis (LTEA) Assay for Cytochrome P450 (CYP1A1) using HepaRG (AID 2283454). An outline of the steps: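 qRT-PCR read-out: CYP1A1 transcript normalized to three housekeeping genes, fitted bidirectionally against 0.5% DMSO vehicle baseline. Human HepaRG cells, 48 h chemical exposure, 8-point half-log series topping at 100 uM.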

Read-out in test [5]: CFLAR gene, CFLAR (gene 8837)
As to the kind of experiment: LTEA_HepaRG_CFLAR: Life Technologies and Expression Analysis (LTEA) Assay for CFLAR gene using HepaRG (AID 2283455). An outline of the steps: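 Gain- or loss-of-signal changes in CFLAR transcript were fitted bidirectionally relative to 0.5% DMSO. Cells (HepaRG, duplicate wells) were dosed for 48 h across eight half-log concentrations topping at 100 uM; quantitation by TaqMan qRT-PCR.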

Read-out in test [6]: Forkhead box O1 (FOXO1), FOXO1 (gene 2308)
As to the kind of experiment: LTEA_HepaRG_FOXO1: Life Technologies and Expression Analysis (LTEA) Assay for Forkhead box O1 (FOXO1) using HepaRG (AID 2283456). An outline of the steps: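 Using one lot of HepaRG hepatic cells kept in 0.5% DMSO, the team applied test chemicals in duplicate, half-log dilutions from 100 uM, for 48 h. Expression, normalised to ACTB/GAPDH/POLR2A, was compared with vehicle in either direction.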

Read-out in test [7]: Forkhead box O3 (FOXO3), FOXO3 (gene 2309)
As to the kind of experiment: LTEA_HepaRG_FOXO3: Life Technologies and Expression Analysis (LTEA) Assay for Forkhead box O3 (FOXO3) using HepaRG (AID 2283459). An outline of the steps: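 Gene-expression endpoint: FOXO3 transcript level by qRT-PCR in HepaRG cultures treated 48 h with chemicals up to 100 uM (half-log, 0.5% DMSO vehicle).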

Read-out in test [8]: ABC Transporter (ABCB11), ABCB11 (gene 8647)
As to the kind of experiment: LTEA_HepaRG_ABCB11: Life Technologies and Expression Analysis (LTEA) Assay for ABC Transporter (ABCB11) using HepaRG (AID 2283463). The method, boiled down: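 Using HepaRG cultures held in 0.5% DMSO, chemicals were tested at half-log dilutions from 100 uM for 48 h. Induction or suppression of ABCB11 mRNA, normalized to ACTB, GAPDH and POLR2A, was fitted bidirectionally against vehicle.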

Read-out in test [9]: Broad substrate specificity ATP-binding cassette transporter ABCG2 (Homo sapiens) (UniProt Q9UNQ0)
As to the kind of experiment: LTEA_HepaRG_ABCG2: Life Technologies and Expression Analysis (LTEA) Assay for ABC Transporter (ABCG2) using HepaRG (AID 2283465). The method, boiled down:
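Gene expression of ABCG2 in HepaRG liver cells is quantified by qRT-PCR following 48 h exposure across an eight-point series topping at 100 uM. Values come from bidirectional fitting relative to DMSO vehicle.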

Read-out in test [10]: ATP-citrate lyase (ACLY), ACLY (gene 47)
As to the kind of experiment: LTEA_HepaRG_ACLY: Life Technologies and Expression Analysis (LTEA) Assay for ATP-citrate lyase (ACLY) using HepaRG (AID 2283466). The method, boiled down:
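ACLY expression changes in human HepaRG liver cells are quantified by qRT-PCR after 48 h exposure to test chemicals (maximum 100 uM, half-log steps). Values are fitted in both directions relative to 0.5% DMSO vehicle.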

Read-out in test [11]: Peroxisomal acyl-coenzyme A oxidase 1 (ACOX1) gene, ACOX1 (gene 51)
As to the kind of experiment: LTEA_HepaRG_ACOX1: Life Technologies and Expression Analysis (LTEA) Assay for Peroxisomal acyl-coenzyme A oxidase 1 (ACOX1) gene using HepaRG (AID 2283467). An outline of the steps:
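Human HepaRG hepatic cultures, 48 h treatment with test chemicals up to 100 uM. ACOX1 expression read by qRT-PCR relative to 0.5% DMSO vehicle.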

Read-out in test [12]: Alkaline Phosphatase, Placental (ALPP) gene, ALPP (gene 250)
As to the kind of experiment: LTEA_HepaRG_ALPP: Life Technologies and Expression Analysis (LTEA) Assay for Alkaline Phosphatase, Placental (ALPP) gene using HepaRG (AID 2283468). An outline of the steps: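 qRT-PCR readout of ALPP mRNA (Fluidigm TaqMan), normalized to ACTB/GAPDH/POLR2A, after 48 h chemical exposure of HepaRG cells; 8-point half-log series, top 100 uM, 0.5% DMSO vehicle. Bidirectional curve fit versus DMSO baseline.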

Read-out in test [13]: Bcl-2 (BAD) gene, BAD (gene 572)
As to the kind of experiment: LTEA_HepaRG_BAD: Life Technologies and Expression Analysis (LTEA) Assay for Bcl-2 (BAD) gene using HepaRG (AID 2283469). An outline of the steps:
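Activity values reflect up- or down-regulation of BAD mRNA in human HepaRG hepatic cells treated 48 h in serum-free medium, with eight-point half-log dosing capped at 100 uM and 0.5% DMSO vehicle.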

Read-out in test [14]: Bcl-2 (BAX) gene, BAX (gene 581)
As to the kind of experiment: LTEA_HepaRG_BAX: Life Technologies and Expression Analysis (LTEA) Assay for Bcl-2 (BAX) gene using HepaRG (AID 2283470). An outline of the steps:
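Gene expression measured by Fluidigm qRT-PCR with three housekeeping genes for normalisation. HepaRG cells, plated 48 h beforehand, treated 48 h at up to 100 uM (8-point, half-log) in 0.5% DMSO. Bidirectional fitting versus DMSO.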

Read-out in test [15]: ABC Transporter (ABCC3), ABCC3 (gene 8714)
As to the kind of experiment: LTEA_HepaRG_ABCC3: Life Technologies and Expression Analysis (LTEA) Assay for ABC Transporter (ABCC3) using HepaRG (AID 2283462). An outline of the steps:
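qRT-PCR read-out of ABCC3 transcript, normalized to three housekeeping genes (ACTB, GAPDH, POLR2A), after 48 h chemical exposure of human HepaRG cells. Eight half-log concentrations, highest 100 uM, in 0.5% DMSO; gain or loss fitted relative to DMSO baseline.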

Read-out in test [16]: ABC Transporter (ABCC2), ABCC2 (gene 1244)
As to the kind of experiment: LTEA_HepaRG_ABCC2: Life Technologies and Expression Analysis (LTEA) Assay for ABC Transporter (ABCC2) using HepaRG (AID 2283464). An outline of the steps: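 qRT-PCR (TaqMan, Fluidigm array) read-out of ABCC2 mRNA, normalized to three housekeeping genes. Differentiated HepaRG cells were treated 48 h in serum-free induction medium with 8-point half-log series from 100 uM in 0.5% DMSO; curves fitted bidirectionally relative to DMSO.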

Read-out in test [17]: growth arrest and DNA damage 45 (GADD45B), GADD45B (gene 4616)
As to the kind of experiment: LTEA_HepaRG_GADD45B: Life Technologies and Expression Analysis (LTEA) Assay for growth arrest and DNA damage 45 (GADD45B) using HepaRG (AID 2283461). The method, boiled down: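 qRT-PCR read-out (Fluidigm TaqMan, housekeeping-normalized) of mRNA change in human HepaRG cells after 48 h chemical exposure; 8-point curve, top 100 uM, half-log steps, 0.5% DMSO vehicle; gain or loss fitted relative to DMSO baseline.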

Broad substrate specificity ATP-binding cassette transporter ABCG2 (Homo sapiens), sequence (Q9UNQ0 whole entry, looked up): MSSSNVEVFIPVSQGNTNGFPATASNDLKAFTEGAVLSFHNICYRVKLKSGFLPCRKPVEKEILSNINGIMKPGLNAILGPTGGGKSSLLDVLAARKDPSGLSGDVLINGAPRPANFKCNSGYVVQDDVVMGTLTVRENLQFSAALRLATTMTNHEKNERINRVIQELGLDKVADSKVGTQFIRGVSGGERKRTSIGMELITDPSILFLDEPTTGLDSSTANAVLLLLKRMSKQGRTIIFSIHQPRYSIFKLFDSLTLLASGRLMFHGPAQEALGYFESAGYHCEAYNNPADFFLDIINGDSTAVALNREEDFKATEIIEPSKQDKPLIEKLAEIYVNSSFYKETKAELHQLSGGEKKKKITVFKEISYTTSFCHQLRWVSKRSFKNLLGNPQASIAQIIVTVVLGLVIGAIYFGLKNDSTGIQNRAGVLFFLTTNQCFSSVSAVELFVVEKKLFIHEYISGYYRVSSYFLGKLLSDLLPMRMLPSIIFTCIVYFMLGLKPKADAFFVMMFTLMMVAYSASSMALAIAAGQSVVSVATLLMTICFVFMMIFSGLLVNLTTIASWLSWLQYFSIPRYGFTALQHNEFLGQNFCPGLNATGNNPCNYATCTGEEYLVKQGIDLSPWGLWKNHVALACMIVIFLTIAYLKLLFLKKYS

As to `Nc1ccc(Oc2ccc(N)cc2)cc1`, the compound was called inactive in [1], in [2], in test [3], in test [5], in test [6] and in [7]. For the same compound, the outcome in test [8], in test [9], in [10], in test [11], in test [12] and in test [13] was inactive. For the same compound, the compound was classed as inactive in test [14]. Besides, the AC50 in test [4] is 37.5 µM (active).
Consider `Cc1cccc(N)c1N`, for which the AC50 in test [1] was 50 µM (active); in test [2], 50 µM (active); in test [3], 61.7 µM (active); in test [4], 6.92 µM (active); in [5], 50 µM (active); in [7], 50 µM (active). Also, the AC50 was 62.6 µM (active) in [8] and 50 µM (active) in test [11]. In addition, the result in test [6], in [15], in [16], in test [9], in test [10] and in test [12] was inactive. In addition, the outcome in test [13] and in test [14] was inactive.
Take `CN(C)[C@@H]1C(=O)C(C(N)=O)=C(O)[C@@]2(O)C(=O)C3=C(O)c4c(O)cccc4[C@@](C)(O)[C@H]3C[C@@H]12`: the compound was classed as inactive in test [1], in test [2], in [3], in [5], in [6] and in [7]. For the same compound, the call in test [17], in test [8], in test [16], in test [9], in [10] and in [11] was inactive. Besides, the compound was called inactive in test [12], in [13] and in [14]. In addition, the AC50 in [4] was 34.7 µM (active).
With `O=[N+]([O-])c1ccc(Oc2ccc(Cl)cc2Cl)cc1`, the outcome in [1], in test [2], in [5], in test [6], in test [7] and in test [17] was inactive. Besides, the result in test [15], in [16], in test [10], in [11], in test [13] and in test [14] was inactive. The AC50 in test [3] was 50 µM (active); in test [4] it was 22.8 µM (active); in test [8], 11.5 µM (active); in test [9] it was 14.5 µM (active).
Consider `Oc1ccccc1Cl`, for which the result in test [1], in [2], in test [3], in test [4], in test [5] and in test [6] was inactive. For the same compound, the compound was called inactive in test [7], in test [15], in test [8], in test [16], in test [9] and in [10]. Besides, the compound was called inactive in test [11], in test [12], in test [13] and in [14].
As for `c1ccc2c(c1)oc1ccccc12`, the compound was called inactive in [1], in [2], in test [3], in [5], in [6] and in test [7]. For the same compound, the compound was classed as inactive in test [15], in test [8], in test [16], in test [9], in [10] and in test [11]. Also, the call in test [12], in test [13] and in test [14] was inactive. Moreover, in test [4], the AC50 was 50 µM (active).

One may read the AC50 as the concentration at which the activity in the assay is half-maximal.

The record behind these values is PubChem BioAssay (EPA / NIEHS).
